Screens (PubChem)
A selection: hits, their analogues and other compounds. The true share with any hit is near 2.8%.
Pol iota inh: inhibitors of human DNA polymerase iota | actives 1% (n = 390,000) | Pol iota fluorescent replication assay, 10 min | Potency, µM (series often up to 115 µM), for inactives: at the highest dose activity, negative = inhibition, actives largely listed as inhibitors | AID 588590; note: potency is the fitted concentration of half-maximal effect
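Fluorescent replication assay read twice, at 0 min and 10 min after adding 50 nM (final) substrate. Enzyme (10 nM) and compounds were first incubated 15 min at room temperature; enzyme-free buffer wells were negative controls.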
POLB inh: DNA polymerase beta (human) inhibition. P06746. Pol beta primer extension/strand displacement, fluorescence kinetic. Potency, µM (series often up to 114 µM), for the others: at the highest dose activity change, negative = inhibition, hits mostly inhibitors. actives 1.3% (n = 340,000); note: potency is the fitted concentration of half-maximal effect; % is set by controls: 0 for no effect and ±100 for the full control effect
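Curves were derived by four-parameter Hill fits of normalized qHTS data. The kinetic fluorescent primer-extension read was taken at 0 and 10 min after 50 nM substrate, following a 15 min room-temperature preincubation of 10 nM enzyme with compounds.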
WRN helicase inh: WRN helicase (human) inhibition; Q14191; WRN helicase unwinding, fluorescent forked duplex, kinetic; Potency, µM (top dose mostly 114 µM), for inactives: at the top dose activity change, negative = inhibition, hits mostly inhibitors; actives 0.46% (n = 360,000); AID 651768; note: potency is the fitted concentration of half-maximal effect; % is set by controls: 0 for no effect and ±100 for the full control effect; nearly all actives have a fitted effect of over 55% in size
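WRN at 20 nM final was preincubated with compound for 15 min at room temperature; reaction started with 100 nM forked duplex oligonucleotide carrying fluorophore and quencher plus 2 mM ATP (final). Unwinding followed kinetically by red fluorescence (ex 525/em 598 nm).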
Pol kappa inh: blocks human DNA polymerase kappa activity. Potency, µM (series often up to 107 µM), without a hit: top-dose activity, negative = inhibition, hits mostly inhibitors. purified Pol kappa, fluorescent DNA synthesis assay, 10 min. actives 0.53% (n = 400,000); note: potency is the fitted concentration of half-maximal effect; % is set by controls: 0 for no effect and ±100 for the full control effect
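Inhibition of 10 nM Pol kappa is measured by a fluorescent read-out at 0 and 10 min following addition of 50 nM substrate (final), with a 15-min room-temperature compound preincubation.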
POLH inh: blocks human DNA polymerase eta activity; Q9Y253; recombinant Pol eta, fluorescent DNA replication assay; Potency, µM (highest dose often 114 µM), for inactives: at the highest dose activity change, negative = inhibition, actives largely listed as inhibitors; actives 1.2% (n = 390,000); AID 588591; note: potency is the fitted concentration of half-maximal effect; % is set by controls: 0 for no effect and ±100 for the full control effect
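Pol eta (10 nM) was preincubated with compounds for 15 min at room temperature, after which fluorescent replication substrate (50 nM final) was added to start the reaction. Fluorescence was read kinetically at 0 and 10 min.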
PI5P4Ka inh: PI5P4K alpha (human) kinase inhibition; PI5P4Kalpha enzyme, ADP-Glo luminescence, 60 min; stronger effect = lower value; max response, %; actives 1.2% (n = 330,000); AID 652105; active = max response of -50% or lower; inconclusive = between -30% and -50%; inactive = -30% or higher; note: value at the top dose of about 77 µM; % is set by controls: 0 for no effect and ±100 for the full control effect
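Compounds were pin-transferred onto PI5P4Kalpha and substrate in HEPES pH 7.4 buffer with EGTA, CHAPS and 5% DMSO. ATP (5 microM final) started the reaction, which ran 60 minutes at room temperature before ADP-Glo detection.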
* hit, by the source's call; ? = inconclusive; . = no result given; ! = not confirmed by another sample; [ ] = remark or other dose. Unless noted, calls come from the whole dose curve; as a rule, active = well fitted curve in the direction sought with a large enough effect; inconclusive = small, poorly fitted or top-dose-only effect, or another doubt; inactive = no such curve, though single readings can be large; an effect the other way counts as inactive or inconclusive.

SMILES	Pol iota inh	POLB inh	WRN helicase inh	Pol kappa inh	POLH inh	PI5P4Ka inh
COc1cccc(/C=N/Nc2nnc(C)n2N)c1OCc1ccccc1Cl	20µM*	-2%[57.1 µM]	-18%	-6%	-7%	-6
COc1cc(/C=C2\COC/C(=C\c3cc(OC)c(OC)c(OC)c3)C2=O)cc(OC)c1OC	11µM*	-2%	-18%	-21%	?	4
Fc1ccc(-c2ccnc3nc(-n4cccc4)nn23)cc1	79µM*	?	-12%[57.1 µM]	-3%	-18%	.
Cc1ccc(S(=O)(=O)c2cc3c(=O)n4ccccc4nc3n(Cc3ccco3)c2=N)cc1C	?	8.9µM*	-4%[57.1 µM]	-4%	-25%	-21
COc1ccc(NC(=O)N(C)[C@H]2C[C@H]3c4[nH]c5ccccc5c4CCN3C(=O)[C@H]2CO)cc1	.	.	-1%	.	-10%	-12
Ic1ccc(Nc2nc(NCCN3CCOCC3)nc(N3CCCC3)n2)cc1	10%	.	.	-23%	.	.
N#CC1=C(N)NC(SCc2ccc(Cl)cc2)=C(C#N)C12CCCCC2	?	9%	-6%[11.6 µM]	?	-13%	-2
CCOc1ccc(NC(=O)Cn2c(CCC(=O)O)ccc2-c2ccc(Cl)cc2)cc1	0%	-10%	.	9%	-10%	.
Cc1cc(C)c2cc3c(N)c(C(=O)N4CCOCC4)sc3nc2c1	131%	24%	-4%	2%	-17%	3
CCOc1cc(C2Nc3cccc4cccc(c34)N2)ccc1O	?	1%	-9%	-8%	79µM*	.
COc1cccc(N2CC(C(=O)Nc3nnc(SCc4cccnc4)s3)CC2=O)c1 (stereo unspecified)	?	25µM*	-23%	-8%	?	?
O=Cc1coc2c(ccc3ccccc32)c1=O	.	79µM*	.	.	.	.
O=C(NNc1nc(=O)c2cccnc2s1)c1ccccc1O	60%	-13%	?	-5%	-18%	-68*
COc1ccc2[nH]cc(C(=O)CNc3nccs3)c2c1	-10%	.	.	1%	.	.
Nc1nc(Nc2ccccc2)nc2ccccc12	-17%	19%	0%	-9%	-10%	-22
Cc1ccc(-n2c(CCC(=O)O)ccc2-c2cccs2)cc1	?	35µM*	-22%	-14%	?	.
C[C@@H]1O[C@@H](OC[C@H]2O[C@@H](Oc3c(-c4ccc(O)c(O)c4)oc4cc(O)cc(O)c4c3=O)[C@H](O)[C@@H](O)[C@@H]2O)[C@H](O)[C@H](O)[C@H]1O	9%	8.9µM*	-4%	24µM*!	-10%	-1
Cc1ccc(NC(=O)c2ccc3c(c2)NC(=O)c2ccccc2S3)c(Cl)c1	79µM*	?	.	9%	-25%	.
Cc1cc(C)n(CCc2nc(-c3ccc(C)o3)cs2)n1	?	50µM*	-7%[11.6 µM]	-23%	16µM*	?
Cc1ccccc1Nc1nc(N)nc(COC(=O)c2ccc([N+](=O)[O-])o2)n1	?	.	4%[11.6 µM]	-23%	89µM*	-4
CC(C)(C)c1nc2ccccc2c2nnc(SCC(=O)Nc3nccs3)n12	22%	14%	-4%	-5%	-2%	.
O=C(COC(=O)c1ccc(S(=O)(=O)N2CCCC2)cc1)NCc1ccco1	50µM*	?	-5%[11.6 µM]	?	?	0
COc1cc(OC)cc(N2C(=O)CC(N3CCC(C(=O)N4CCCCC4)CC3)C2=O)c1 (stereo unspecified)	?	20µM*	-16%	-41%	?	3
CCN(CC)C(=S)SSC(=S)N(CC)CC	11%	-4%[57.1 µM]	13%	5%[60.1 µM]	-4%	-78*
O=C(O)CCc1ccc(-c2ccc(Cl)cc2)o1	?	-2%	-18%	?	0%	.
CCCCC1=CC2=CC(=O)C(C)(OC(=O)CC)C(=O)C2=CN1CC(C)C (stereo unspecified)	75%	16%	5%	8%	-6%	7
O=C(CSc1nc(-c2cccs2)nc2cc(=O)[nH]n12)Nc1ccccc1	89µM*	-21%	.	?	?	.
CN(C)S(=O)(=O)n1cnc([C@@H]2[C@@H]3C(=O)OC[C@@H]3C[C@]23N=CN(Cc2ccccc2)C3=O)c1	22%	.	1%	1%	-16%	-1
